Data reported in PubChem BioAssay AID588676 (Johns Hopkins Ion Channel Center, 2011).
About 3,900 (1.3%) of roughly 310,000 compounds were called active.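 Rule for the calls: active = calcium-response B-score plate-corrected more than 3 library SD below zero, starting fluorescence within 5 deviations, no agonist response on first addition; inactive = the rest.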 What follows is part of a selection rich in actives, with near analogues and random picks from the rest.

molecular target: Mas-related G-protein coupled receptor member X1 (Homo sapiens) (UniProt Q96LB2); test: blockade of BAM8-22-evoked MrgX1 calcium response – HEK293 cells, Fluo-4 calcium flux, primary screen (AID 588676); conditions: Fluo-4, BAM8-22 antagonism, at 10 µM; active compounds read low;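 for B-score: peak minus trough fluorescence over baseline after final BAM8-22 challenge near maximal dose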
Sequence (Q96LB2 whole entry, looked up): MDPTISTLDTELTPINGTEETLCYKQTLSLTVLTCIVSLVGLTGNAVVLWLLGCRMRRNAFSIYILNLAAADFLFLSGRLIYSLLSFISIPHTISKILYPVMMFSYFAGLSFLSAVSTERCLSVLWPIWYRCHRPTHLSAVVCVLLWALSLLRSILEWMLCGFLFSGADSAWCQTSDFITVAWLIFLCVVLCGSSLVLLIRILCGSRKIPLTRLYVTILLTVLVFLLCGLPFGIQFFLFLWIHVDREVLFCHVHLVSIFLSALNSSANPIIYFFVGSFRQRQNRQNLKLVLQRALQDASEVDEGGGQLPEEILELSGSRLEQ

B-score, inactive:
S=C(NCc1ccco1)Nc1ccc2c(c1)OCCO2, Cc1c(CN2CCCCC2)c(O)n(CCO)c(=O)c1C#N, CC(=O)Nc1cccc(Oc2cc(C#N)c(C#N)cc2N2CCOCC2)c1, O=C(/C=C/c1ccc(N2CCOCC2)cc1)c1ccccc1, O=C(C1CCN(Cc2ccc(Cl)cc2)CC1)N1CCN(Cc2ccc3c(c2)OCO3)CC1, Cc1ccc(C)c(NC(=O)C2Cc3ccccc3CN2C(=O)OCc2ccccc2)c1 (stereo unspecified), CNC(=O)c1cccc2nc3ccccc3nc12, COc1cccc(CNC(=O)C2CC(=O)N(C3CCCCCCC3)C2)c1 (stereo unspecified), O=C1CCCN1C(=O)COc1ccc([N+](=O)[O-])cc1, Cc1ccc(S(=O)(=O)n2cccc2CO)cc1, COC(=O)C1=C(C(=O)OC)C2(OC1c1ccc(Br)cc1)C(=O)c1ccccc1C2=O (stereo unspecified), O=C(Nc1nc2ccccc2s1)c1ccc2c(c1)OCO2, C/C(=N/NC(=O)CC(=O)N/N=C(\C)c1ccc([N+](=O)[O-])cc1)c1ccc([N+](=O)[O-])cc1, O=C(NNc1ccccc1Cl)C(O)(c1cccc(C(F)(F)F)c1)c1cccc(C(F)(F)F)c1, Cc1ccc(C)c(N2CCN(C(=O)Cn3ncn4cccc4c3=O)CC2)c1, COc1ccc(CC(=O)c2ccc(O)cc2O)cc1OC, CCOc1cc(C(=O)Nc2ncccn2)cc(OCC)c1OCC, COc1cc(SC#N)ccc1N=Cc1c(C)[nH]n(-c2ccc(C)cc2)c1=O, NC1=NC(=O)C2(COC(c3ccccc3Cl)OC2)S1 (stereo unspecified), O=C(COc1ccc(-n2cnnn2)cc1)Nc1ccccc1Cl, CC(=O)c1c(C)[nH]c(=S)c(C#N)c1-c1ccc(F)cc1, Cc1nnc(CN(C)Cc2cn[nH]c2-c2ccc(-c3ccccc3)cc2)o1, Cc1ccc(N=C2NC(=O)/C(=C/C=C/c3ccco3)S2)cc1C, CC1(C)Cc2cccc(OCC(=O)N3CCN(c4ccc([N+](=O)[O-])cc4)CC3)c2O1, O=C(CSc1nnnn1-c1ccccc1)NCc1ccco1, CCOC(=O)c1c(S(=O)(=O)Nc2cccc(Cl)c2)c(C)n(C)c1C

B-score, active:
COc1ccc(CCNc2cc(N3CCN(C(=O)c4ccccc4OC)CC3)ccc2[N+](=O)[O-])cc1OC -5.34, FC(F)Oc1ccc(NC(=S)NCc2ccco2)cc1Cl -4.6, CCNC(=O)c1c(O)c2cccc3c2n(c1=O)CC3 -5.85, O=C(Nc1ccc(Br)cc1F)C1CC(=O)N(C2CCCCC2)C1 (stereo unspecified) -6.01, CCN(CC)c1ccc(C2C3CCCCC3(O)CCN2CC(=O)Nc2ccccc2)cc1 (stereo unspecified) -5.44
